This is a sample that favours compounds with a hit; in the whole collection about 7.3% have one here.
Tau fluor counter: Counterscreen qHTS for Inhibitors of Tau Fibril Formation, Fluorescence Polarization. tau K18 P301L Alexa594 fluorescence, heparin fibrillization. Potency, µM (series often up to 57.7 µM). actives 0.93% (n = 280,000). AID 1463, 2008; also: nearly all actives have a fitted effect of over 55% in size
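Human K18 P301L tau (15 uM unlabeled plus 0.24 uM Alexa 594-labeled, final) in 100 mM sodium acetate pH 7 was mixed with compound and 20 uM heparin and incubated 6 hr at 37 C.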
Tau ThT inhib: qHTS for Inhibitors of Tau Fibril Formation, Thioflavin T Binding; Microtubule-associated protein tau (Homo sapiens), P10636; AID 1460, 2008; recombinant tau K18 P301L (four-repeat tau fragment), heparin-induced fibrillization, ThT fluorescence; Potency, µM (doses to about 57.4 µM), usual class: inhibitors; actives 2.1% (n = 270,000); also: nearly all actives have a fitted effect of over 55% in size
Target sequence (P10636 561-689 P618L limits assumed): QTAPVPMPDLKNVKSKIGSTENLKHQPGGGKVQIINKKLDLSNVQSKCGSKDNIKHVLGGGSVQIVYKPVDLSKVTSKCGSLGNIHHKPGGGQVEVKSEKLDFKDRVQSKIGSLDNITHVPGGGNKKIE
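K18 P301L tau (15 uM + 0.24 uM Alexa 594-tagged), heparin 20 uM, NaOAc pH 7, 6 h 37 C; ThT 30 uM, 1 h RT, ex 450/em 510 nm.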
Gal4-VP16 FLuc: VP16 counterscreen qHTS for inhibitors of ROR gamma transcriptional activity; Drosophila S2 Gal4-VP16 UAS-luciferase, luminescence, 20 h; actives 3.5% (n = 310,000); Potency, µM (titrated, usually from 53.6 µM), usual class: inhibitors;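 also: Gal4-VP16 expression switched on by copper sulfate through the metallothionein promoter; nearly all actives have a fitted effect of over 50% in size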
Tau FP inhib: qHTS for Inhibitors of Tau Fibril Formation, Fluorescence Polarization; Microtubule-associated protein tau (Homo sapiens), P10636; K18 P301L tau heparin fibrillization, Alexa594 FP, 6 h; Potency, µM (titrated, usually from 57.7 µM), most hits filed as inhibitors; actives 0.39% (n = 280,000); AID 1468, 2008; also: nearly all actives have a fitted effect of over 55% in size
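K18 P301L tau (15 uM unlabeled/0.24 uM Alexa 594-labeled, final) + compound + heparin 20 uM final; 100 mM NaOAc pH 7; 6 hr 37 C; ThT 30 uM final added, 1 hr RT; FP ex 555/em 632 nm.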
RORg inh: qHTS for inhibitors of ROR gamma transcriptional activity; Potency, µM (top dose mostly 53.6 µM), usual class: inhibitors; AID 2551, 2010; Drosophila S2 Gal4-RORgamma UAS-luciferase reporter, 20 h; actives 5.4% (n = 310,000); also: nearly all actives have a fitted effect of over 60% in size
Target sequence (P51450 whole entry, looked up, the tested form may be a part): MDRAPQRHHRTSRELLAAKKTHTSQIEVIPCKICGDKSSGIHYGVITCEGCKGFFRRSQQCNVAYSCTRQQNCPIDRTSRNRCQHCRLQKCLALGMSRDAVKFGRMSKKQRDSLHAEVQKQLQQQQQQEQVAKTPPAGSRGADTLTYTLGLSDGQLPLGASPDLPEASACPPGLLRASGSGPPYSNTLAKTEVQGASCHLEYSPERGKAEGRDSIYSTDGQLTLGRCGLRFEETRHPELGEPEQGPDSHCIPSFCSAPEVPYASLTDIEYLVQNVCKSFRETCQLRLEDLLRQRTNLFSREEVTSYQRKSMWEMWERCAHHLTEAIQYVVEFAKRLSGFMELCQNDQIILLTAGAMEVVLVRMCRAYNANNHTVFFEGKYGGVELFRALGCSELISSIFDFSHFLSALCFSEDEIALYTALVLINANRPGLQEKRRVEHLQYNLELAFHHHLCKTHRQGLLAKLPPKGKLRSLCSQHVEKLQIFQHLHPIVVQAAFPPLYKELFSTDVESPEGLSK
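Using a luciferase readout, inhibitors were identified by reduced reporter activity in Drosophila cells coexpressing a copper-inducible Gal4–ROR gamma fusion and UAS-driven Photinus luciferase, incubated 20 hr after 700 uM copper sulfate.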
A number is an active result; – = inactive; ? = inconclusive; · = no result given; [ ] = another dose, or the depositor's remark. Calls follow the shape of the dose curve; as a rule, active = well fitted curve in the direction sought with a large enough effect; inconclusive = small, poorly fitted or top-dose-only effect, or another doubt; inactive = no such curve, though single readings can be large; an effect the other way counts as inactive or inconclusive.

SMILES | Tau fluor counter | Tau ThT inhib | Gal4-VP16 FLuc | Tau FP inhib | RORg inh
O=C(NC(=S)Nc1cccnc1)c1cc2ccccc2o1 | – | – | – | – | ?
O=C(NNC(=O)c1ccccc1OCc1ccc(F)cc1)c1ccccc1O | · | · | 10µM | · | 4.47µM
Cc1cc(/C=c2/sc3nc4ccccc4n3c2=O)c(C)n1-c1ccccn1 | – | ? | 0.25µM | – | 0.1µM
C=C(Br)Cn1c(CCC)nc2ccccc21 | – | – | – | – | ?
Cc1cccc(NC(=S)NC2CC3C=CC2C3)c1 (configuration not stated) | – | · | 11µM | – | 5µM
O=C(Cn1c(=S)[nH]c2ccccc2c1=O)NCCc1ccccc1 | – | – | – | – | –
Cc1onc(-c2c(F)cccc2Cl)c1C(=O)Nc1cccc2nsnc12 | ? | ? | – | – | –
COc1ccccc1N1CCN(C(=S)Nc2ccc3nc(N4CCOCC4)cc(C)c3c2)CC1 | ? | ? | ? | ? | 4.5µM
CCOC(=O)c1cc(-c2ccccc2)n(CCC(=O)Nc2ccc(OC)c(Cl)c2)c1C | ? | – | · | – | ·
COc1ccccc1C1CCN(c2ccc(CO)cc2[N+](=O)[O-])CC1 | ? | 14µM | – | – | –
CCOc1ccc(CCNC(=O)NCc2noc3ccc(C)cc23)cc1 | – | – | · | – | ·
Cc1c(CCC(=O)N[C@@H](CC(C)C)C(=O)O)c(=O)oc2cc3oc4c(c3cc12)CCCC4 | · | · | ? | · | 0.63µM
CCC1=C2CC[C@H]3C(=O)N(CC(=O)OC)C(=O)[C@H]3[C@H]2[C@@]2(C)C(=NCCc3c[nH]c4ccccc34)OC(=O)N2C1=O | – | – | – | – | –
CCN(CC)S(=O)(=O)c1cc(C(=O)OCC(=O)Nc2ccc(-c3nc4ccc(C)cc4s3)cc2)ccc1F | – | – | 8.91µM | ? | 12.6µM
COc1cccc(/C=N/NC(=O)c2cc3c(OC)cccc3[nH]2)c1OC | ? | ? | – | ? | –
Cc1ccc(Nc2nc(N)c([N+](=O)[O-])c(NCCO)n2)cc1C | –[0.0958 µM] | · | – | –[0.0958 µM] | –
COc1ccc(-n2c(=S)[nH]c3c(oc4ccccc43)c2=O)cc1 | – | – | 4.47µM | – | 2.82µM
CCOC(=O)C1CCCN(c2ncnc3c2cnn3-c2ccc(C)c(Cl)c2)C1 (configuration not stated) | – | ? | · | – | ·
Cc1cc(/C=C2\SC(=S)NC2=O)c(C)n1-c1cccc(O)c1 | ? | 16µM | – | – | –
COc1ccc2oc(=O)c(C(=O)Nc3ccccc3C)cc2c1 | · | · | ? | · | 0.891µM
Cc1cc(C)cc(N=Cc2[nH]c3ccc(Br)c(Cl)c3c2O)c1 | ? | ? | ? | – | –
O=C(Nc1nccs1)c1cc(N2CCOCC2)nc2ccccc12 | – | – | – | – | ?
CCCCC(=O)OC1=C(C(=O)c2ccccc2)N(C)S(=O)(=O)c2ccccc21 | – | 14µM | · | – | ·
CCN(CC(=O)Nc1sc2c(c1C#N)CCC(C)C2)Cc1nc2ccccc2c(=O)[nH]1 (configuration not stated) | – | ? | ? | – | 2.5µM
Cc1ccc2oc(-c3ccc(Cl)c(NC(=O)c4ccc(OC(C)C)cc4)c3)nc2c1 | – | ? | · | ? | ·
SMILES | Tau fluor counter | Tau ThT inhib | Gal4-VP16 FLuc | Tau FP inhib | RORg inh
CCOc1ccccc1NC(=O)CSc1nnc2[nH]c(=O)cc(-c3ccccc3)n12 | – | ? | · | – | ·
CCNC(=S)NNC(=O)CCn1cc(C)cn1 | – | – | ? | – | 6.3µM
O=C(CSc1nncs1)Nc1nnc(-c2ccccc2)o1 | · | · | ? | · | 11µM
CS/C(Nc1cc(Cl)ccc1Cl)=C(/C#N)C(=O)c1ccco1 | – | – | 14.1µM | – | 10µM
CC(=O)c1cccc(NC(=S)NC(=O)c2cccc(Cl)c2)c1 | – | – | 10µM | – | 2.8µM
CN(Cc1cnccn1)C(=O)C1CCC(=O)N(CCc2ccc(Cl)cc2)C1 (configuration not stated) | · | · | – | · | –
CSc1nc2ccc3nc(NC(=O)c4cccs4)sc3c2s1 | – | – | – | – | 6.3µM
COc1ccc(Nc2cc(C(=O)NC3CCCC3)c3ccccc3n2)c(OC)c1 | – | – | – | – | –
CC1=C(C(=O)OCCC(C)C)C(c2ccc3c(c2)OCO3)NC(=O)N1 (configuration not stated) | · | · | – | · | ?
C=C(C)C1CC=C(C)/C(=N\NC(=S)Nc2ccc(C)cc2)C1 (configuration not stated) | – | ? | 4.47µM | – | 1.12µM
CN(C)C(CNC(=O)CNC(=O)Cc1cccc2ccccc12)c1ccccc1 (configuration not stated) | · | · | – | · | –
COC(=O)c1cc(NC(=O)Cn2ncc3c2-c2ccccc2OC3)cc(C(=O)OC)c1 | ? | – | · | ? | ·
O=C(NC(=S)Nc1ncccn1)c1ccc(Cl)cc1Cl | – | – | – | – | 7.08µM
CCc1ccc(C(=O)/C=C/Nc2ccc(S(=O)(=O)Nc3onc(C)c3C)cc2)cc1 | – | ? | 15.8µM | – | ?
COc1ccc(/C=N/NC(=O)c2nnn(-c3nonc3N)c2CN(C)c2ccccc2)cc1 | · | · | – | · | ?
COc1cccc(CNC(=O)C2Cc3ccccc3CN2C(C)=O)c1 (configuration not stated) | · | · | – | · | –
CC(C)C(=O)Nc1ccc(-c2nc3ccccc3c(=O)o2)cc1 | – | – | ? | – | 11.2µM
CCOC(=O)c1sc(=S)n(Cc2ccccc2)c1N | 16µM[quencher] | – | – | – | –
COc1ccc(Cn2c3nc4ccccc4nc3c3c(=O)n(Cc4ccco4)cnc32)cc1 | – | ? | ? | – | 10µM
COc1ccc(NC(=S)/N=C(\N)Nc2nc(C)c3ccccc3n2)cc1 | – | · | 4.47µM | – | 1µM
COc1cc2c(cc1OC)-c1c(oc3cc(O)cc(O)c3c1=O)CO2 | ? | ? | 20µM | – | ?
Cc1cccc(/C(N)=N/OC(=O)c2cccc3ccccc23)c1 | · | · | 5.62µM | · | 1.12µM
Cc1ccc(CNC(=O)c2sc3nc[nH]c(=O)c3c2C)cc1 | – | – | · | – | ·
CCc1ccc(C)c(OC(=O)c2cncc(Br)c2)c1 | · | · | – | · | –[1.91 µM]
COc1ccc(-c2nc(-c3cccs3)c(-c3cccs3)[nH]2)cc1OC | 10µM[quencher] | ? | – | – | ?
CCOc1cccc(-c2c(C(=O)N/N=C/c3ccco3)nnn2-c2nonc2N)c1 | · | · | 25µM | · | 11µM
CC(/C=C/c1ccccc1)=N\NC(=S)NC(C)C | – | – | ? | – | ?
Cc1cc2nc(CCN(Cc3cccnc3)C(=S)Nc3ccccc3)[nH]c2cc1C | ? | – | – | – | 14µM
Cc1cc(SCC(=O)N/N=C/c2ccc(O)c(O)c2)c(C)cc1Br | 14µM[quencher] | ? | – | – | –
Cc1cc(C)cc(NC(=O)CN2CCC(C(=O)c3ccccc3)CC2)c1 | · | · | – | · | –

Screens as filed in PubChem BioAssay.
